# Reference: PubChem BioAssay (NCI)
# “And” between values parts separate entries of the source, which are not always exact repeats. Equal values may be shown once. About 83,000 compounds went through this panel and 20% of them were active in at least one assay; those are over-represented in the sample as a whole.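 Percent growth is the endpoint: 0 to 100 indicates growth inhibition (40 means 60% inhibition), 0 means no net growth, and negative values indicate cell death.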 The source made the active and inactive calls. Rule for the calls: active = growth percent below 10; inactive = the rest.
# Legend:
# Experiment in all cases: NCI-60 one-dose screen, 48 h (100 = growth as untreated, 0 = no growth, -100 = all killed)
# [1] = system: HCT-15 colon
# [2] = system: HT29 colon
# [3] = system: SNB-75 CNS
# [4] = system: SNB-19 CNS; conditions: 10 µM unless noted
# [5] = system: U251 CNS
# [6] = system: PC-3 prostate
# [7] = system: SK-MEL-5 melanoma
# [8] = system: UACC-62 melanoma
# [9] = system: LOX IMVI melanoma
# [10] = system: SK-MEL-28 melanoma
# [11] = system: SK-MEL-2 melanoma
# [12] = system: EKVX NSCLC
# [13] = system: SN12C renal
# [14] = system: UO-31 renal
# [15] = system: TK-10 renal
# [16] = system: ACHN renal; conditions: 10 µM unless noted
# [17] = system: CAKI-1 renal
# [18] = system: A498 renal; conditions: 10 µM unless noted
# [19] = system: CCRF-CEM leukemia
# [20] = system: MOLT-4 leukemia
compound,measurement,setting,value
O=C(O)C1C2C=CC(C2)C1C(=O)O (stereo not given),growth,[1]; 10 µM unless noted,106% (inactive) and 101% (inactive)
same,growth,[2]; 10 µM unless noted,94.3% (inactive) and 14.4% (inactive) and 104% (inactive)
same,growth,[3]; 10 µM unless noted,102% (inactive) and 61.9% (inactive) and 89% (inactive)
same,growth,[4],99.2% (inactive) and 51.6% (inactive) and 113% (inactive)
same,growth,[5]; 10 µM unless noted,105% (inactive) and 19.7% (inactive) and 98.8% (inactive)
same,growth,[6]; 10 µM unless noted,93.6% (inactive) and 17.4% (inactive) and 98.1% (inactive)
same,growth,[7]; 10 µM unless noted,103% (inactive) and 23.6% (inactive) and 98.5% (inactive)
same,growth,[8]; 10 µM unless noted,89.8% (inactive) and 26.8% (inactive) and 104% (inactive)
same,growth,[9]; 10 µM unless noted,109% (inactive) and 16.9% (inactive) and 104% (inactive)
same,growth,[10]; 10 µM unless noted,105% (inactive) and 49.8% (inactive) and 109% (inactive)
same,growth,[11]; 10 µM unless noted,150% (inactive) and 57.5% (inactive) and 111% (inactive)
same,growth,[12]; 10 µM unless noted,120% (inactive)
same,growth,[13]; 10 µM unless noted,84.7% (inactive) and 24% (inactive) and 102% (inactive)
same,growth,[14]; 10 µM unless noted,87.9% (inactive) and 96.5% (inactive) and 94.4% (inactive)
same,growth,[15]; 10 µM unless noted,91.1% (inactive) and 32.5% (inactive) and 106% (inactive)
same,growth,[16],111% (inactive) and 33.6% (inactive) and 97.6% (inactive)
same,growth,[17]; 10 µM unless noted,98.2% (inactive) and 7.77% (active) and 98.7% (inactive)
same,growth,[18],96.8% (inactive) and 64.8% (inactive) and 99.2% (inactive)
same,growth,[19]; 10 µM unless noted,95.4% (inactive) and 25.3% (inactive) and 99.6% (inactive)
same,growth,[20]; 10 µM unless noted,106% (inactive) and 27.8% (inactive) and 101% (inactive)
Cc1cc(O)c2c(c1)C(=O)c1cc(O)cc(O)c1C2=O,growth,[1]; 10 µM unless noted,98.9% (inactive) and 92.2% (inactive)
same,growth,[2]; 10 µM unless noted,105% (inactive) and 99.6% (inactive)
same,growth,[3]; 10 µM unless noted,88% (inactive) and 86.7% (inactive)
same,growth,[4],82.5% (inactive) and 94.2% (inactive)
same,growth,[5]; 10 µM unless noted,92.1% (inactive) and 88.1% (inactive)
same,growth,[6]; 10 µM unless noted,67% (inactive) and 77.9% (inactive)
same,growth,[7]; 10 µM unless noted,48.9% (inactive) and 59.9% (inactive)
same,growth,[8]; 10 µM unless noted,60.7% (inactive) and 83.6% (inactive)
same,growth,[9]; 10 µM unless noted,84.6% (inactive) and 86.5% (inactive)
same,growth,[10]; 10 µM unless noted,87.7% (inactive)
same,growth,[11]; 10 µM unless noted,94.9% (inactive) and 85.1% (inactive)
same,growth,[12]; 10 µM unless noted,68% (inactive) and 77.3% (inactive)
same,growth,[13]; 10 µM unless noted,86.1% (inactive) and 91.1% (inactive)
same,growth,[14]; 10 µM unless noted,76.6% (inactive) and 71.2% (inactive)
same,growth,[15]; 10 µM unless noted,104% (inactive) and 95.4% (inactive)
same,growth,[16],87.8% (inactive) and 88.8% (inactive)
same,growth,[17]; 10 µM unless noted,72.2% (inactive) and 95.2% (inactive)
same,growth,[18],82.7% (inactive) and 75.8% (inactive)
same,growth,[19]; 10 µM unless noted,82.5% (inactive) and 80% (inactive)
same,growth,[20]; 10 µM unless noted,101% (inactive) and 85.9% (inactive)
COc1ccc(Cl)cc1C(=O)NCCc1ccc(S(=O)(=O)NC(=O)NC2CCCCC2)cc1,growth,[1]; 10 µM,109% (inactive) and 108% (inactive)
same,growth,[1]; 100 µM,42.6% (inactive)
same,growth,[2]; 10 µM,127% (inactive) and 131% (inactive)
same,growth,[2]; 100 µM,77% (inactive)
same,growth,[3]; 10 µM,104% (inactive) and 94% (inactive)
same,growth,[3]; 100 µM,67.4% (inactive)
same,growth,[5]; 10 µM,94.3% (inactive) and 98.7% (inactive)
same,growth,[5]; 100 µM,60.3% (inactive)
same,growth,[6]; 10 µM,93.2% (inactive) and 110% (inactive)
same,growth,[6]; 100 µM,52.8% (inactive)
same,growth,[7]; 10 µM,101% (inactive) and 96.2% (inactive)
same,growth,[7]; 100 µM,45.5% (inactive)
same,growth,[8]; 10 µM,83.8% (inactive) and 92.1% (inactive)
same,growth,[8]; 100 µM,51.2% (inactive)
same,growth,[9]; 10 µM,102% (inactive) and 95.9% (inactive)
same,growth,[9]; 100 µM,64.7% (inactive)
same,growth,[10]; 10 µM,132% (inactive) and 118% (inactive)
same,growth,[10]; 100 µM,57.5% (inactive)
same,growth,[11]; 10 µM,113% (inactive)
same,growth,[11]; 100 µM,75.8% (inactive)
same,growth,[12]; 10 µM,95.5% (inactive) and 99.6% (inactive)
same,growth,[12]; 100 µM,58.6% (inactive)
same,growth,[13]; 10 µM,91.4% (inactive) and 93.8% (inactive)
same,growth,[13]; 100 µM,71.4% (inactive)
same,growth,[14]; 10 µM,96.2% (inactive) and 79.1% (inactive)
same,growth,[14]; 100 µM,40.6% (inactive)
same,growth,[15]; 10 µM,115% (inactive) and 99.1% (inactive)
same,growth,[15]; 100 µM,92.1% (inactive)
same,growth,[17]; 10 µM,94.5% (inactive) and 94.3% (inactive)
same,growth,[17]; 100 µM,56.7% (inactive)
same,growth,[18],73.2% (inactive)
same,growth,[19]; 10 µM,86.3% (inactive) and 95.1% (inactive)
same,growth,[19]; 100 µM,64.1% (inactive)
same,growth,[20]; 10 µM,113% (inactive) and 98.6% (inactive)
same,growth,[20]; 100 µM,60.6% (inactive)
O=[N+]([O-])c1ccc(/C=N\NC(=S)Nc2ccc(F)cc2)cc1,growth,[1]; 10 µM unless noted,106% (inactive) and 96.6% (inactive)
same,growth,[2]; 10 µM unless noted,93.9% (inactive) and 95.1% (inactive)
same,growth,[3]; 10 µM unless noted,92.5% (inactive) and 97.9% (inactive)
same,growth,[4],103% (inactive) and 93.5% (inactive)
same,growth,[5]; 10 µM unless noted,82.8% (inactive) and 83.4% (inactive)
same,growth,[6]; 10 µM unless noted,101% (inactive) and 86% (inactive)
same,growth,[7]; 10 µM unless noted,102% (inactive) and 101% (inactive)
same,growth,[8]; 10 µM unless noted,104% (inactive) and 91% (inactive)
same,growth,[9]; 10 µM unless noted,88.9% (inactive)
same,growth,[10]; 10 µM unless noted,103% (inactive) and 104% (inactive)
same,growth,[11]; 10 µM unless noted,91.1% (inactive) and 110% (inactive)
same,growth,[12]; 10 µM unless noted,91.9% (inactive) and 102% (inactive)
same,growth,[13]; 10 µM unless noted,105% (inactive) and 92% (inactive)
same,growth,[14]; 10 µM unless noted,96.9% (inactive) and 102% (inactive)
same,growth,[15]; 10 µM unless noted,109% (inactive) and 107% (inactive)
same,growth,[16],86.2% (inactive) and 93.4% (inactive)
same,growth,[17]; 10 µM unless noted,97.1% (inactive) and 106% (inactive)
same,growth,[18],119% (inactive)
same,growth,[19]; 10 µM unless noted,99.4% (inactive) and -3.91% (active)
same,growth,[20]; 10 µM unless noted,86.9% (inactive) and 98.6% (inactive)
O=[N+]([O-])c1ccc2nc3c4ccccc4c4ccccc4c3nc2c1,growth,[1]; 10 µM unless noted,80.8% (inactive)
same,growth,[2]; 10 µM unless noted,74.6% (inactive)
same,growth,[3]; 10 µM unless noted,74.4% (inactive)
same,growth,[4],89.2% (inactive)
same,growth,[5]; 10 µM unless noted,62.3% (inactive)
same,growth,[6]; 10 µM unless noted,55.1% (inactive)
same,growth,[7]; 10 µM unless noted,76.8% (inactive)
same,growth,[8]; 10 µM unless noted,86.7% (inactive)
same,growth,[9]; 10 µM unless noted,30.8% (inactive)
same,growth,[10]; 10 µM unless noted,113% (inactive)
same,growth,[11]; 10 µM unless noted,97.6% (inactive)
same,growth,[12]; 10 µM unless noted,81.8% (inactive)
same,growth,[13]; 10 µM unless noted,81.9% (inactive)
same,growth,[14]; 10 µM unless noted,75.3% (inactive)
same,growth,[15]; 10 µM unless noted,67.8% (inactive)
same,growth,[16],57.3% (inactive)
same,growth,[17]; 10 µM unless noted,77.9% (inactive)
same,growth,[18],-39.8% (active)
same,growth,[19]; 10 µM unless noted,63.1% (inactive)
same,growth,[20]; 10 µM unless noted,89.7% (inactive)
CC(C)(O)Cn1cc(-c2ccc3nc(OC4CC4)ccc3c2)c2c(N)ncnc21,growth,[1]; 10 µM unless noted,95.3% (inactive) and 73.8% (inactive)
same,growth,[2]; 10 µM unless noted,74% (inactive) and 44.6% (inactive)
same,growth,[3]; 10 µM unless noted,40.2% (inactive) and 37.9% (inactive)
same,growth,[4],74.8% (inactive) and 64.3% (inactive)
same,growth,[5]; 10 µM unless noted,82.1% (inactive) and 50.5% (inactive)
same,growth,[6]; 10 µM unless noted,56.8% (inactive) and 48.2% (inactive)
same,growth,[7]; 10 µM unless noted,84.3% (inactive) and 37.8% (inactive)
same,growth,[8]; 10 µM unless noted,48.4% (inactive)
same,growth,[9]; 10 µM unless noted,72.8% (inactive) and 30.4% (inactive)
same,growth,[10]; 10 µM unless noted,101% (inactive) and 71.5% (inactive)
same,growth,[11]; 10 µM unless noted,87.8% (inactive)
same,growth,[12]; 10 µM unless noted,85.8% (inactive) and 49.3% (inactive)
same,growth,[13]; 10 µM unless noted,87.9% (inactive) and 38.6% (inactive)
same,growth,[14]; 10 µM unless noted,63.7% (inactive) and 19.2% (inactive)
same,growth,[15]; 10 µM unless noted,74.2% (inactive) and 55.3% (inactive)
same,growth,[16],86.2% (inactive) and 43.1% (inactive)
same,growth,[17]; 10 µM unless noted,80.9% (inactive) and 70.1% (inactive)
same,growth,[18],64.9% (inactive) and 21% (inactive)
same,growth,[19]; 10 µM unless noted,67.2% (inactive) and 38% (inactive)
same,growth,[20]; 10 µM unless noted,56.6% (inactive) and 17.4% (inactive)
Cc1nn(-c2ccccc2)nc1C(=O)Nc1ccccc1C(=O)NCC1CC1,growth,[1]; 10 µM unless noted,87.5% (inactive) and 71.2% (inactive)
same,growth,[2]; 10 µM unless noted,99.6% (inactive) and 72.6% (inactive)
same,growth,[3]; 10 µM unless noted,121% (inactive) and 4.66% (active)
same,growth,[4],122% (inactive) and 54.3% (inactive)
same,growth,[5]; 10 µM unless noted,73.3% (inactive)
same,growth,[6]; 10 µM unless noted,85.2% (inactive) and 78.2% (inactive)
same,growth,[7]; 10 µM unless noted,95.7% (inactive) and 93.5% (inactive)
same,growth,[8]; 10 µM unless noted,86.4% (inactive) and 88.3% (inactive)
same,growth,[9]; 10 µM unless noted,86.9% (inactive)
same,growth,[10]; 10 µM unless noted,104% (inactive) and 95.8% (inactive)
same,growth,[11]; 10 µM unless noted,117% (inactive) and 103% (inactive)
same,growth,[12]; 10 µM unless noted,79.4% (inactive)
same,growth,[13]; 10 µM unless noted,89.2% (inactive) and 45.2% (inactive)
same,growth,[14]; 10 µM unless noted,95.5% (inactive) and 57.1% (inactive)
same,growth,[15]; 10 µM unless noted,83.5% (inactive)
same,growth,[16],91.8% (inactive) and 19.9% (inactive)
same,growth,[17]; 10 µM unless noted,97.6% (inactive) and 37.7% (inactive)
same,growth,[18],107% (inactive) and 92.8% (inactive)
same,growth,[19]; 10 µM unless noted,86.8% (inactive)
same,growth,[20]; 10 µM unless noted,103% (inactive) and 75.6% (inactive)
